# Results filed as inconclusive are left out. The source made the active and inactive calls. Rule for the calls: active = hit-call score of the fitted dose curve at least 0.9, where 1 is the maximum; inconclusive = response in the unintended direction; inactive = score below 0.9.
# Assays:
# [1] = TOX21_p53_BLA_p2_viability: Viability Assessment in the Tox21 HCT-116 p53 Agonism Beta-lactamase Assay, Phase 2 (AID 2283591);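 note: compound exposure lasted 16 h at 37 °C; actives lower the ATP signal meaning cytotoxicity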
# Procedure, shortened: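 HCT116 p53-bla cells, 4000/well, dosed after 5 h plating (217-fold dilution of DMSO stocks) and incubated 16 h at 37C. Viability taken as cellular ATP by CellTiter-Glo luminescence after 30 min RT; signal loss marks cytotoxicity.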
# [2] = molecular target: Cellular tumor antigen p53 (Homo sapiens) (UniProt P04637); experiment: TOX21_p53_BLA_p2_ratio: Tox21 HCT-116 p53 Agonism Beta-lactamase Assay, Ratio, Phase 2 (AID 2283592)
# Procedure, shortened: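 Ratio endpoint: beta-lactamase cleavage of CCF4-AM, blue (460 nm) over green (530 nm). HCT116 reporter line; 16 h treatment, 37C; substrate 2 h RT.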
# [3] = TOX21_p53_BLA_p3_viability: Viability Assessment in the Tox21 HCT-116 p53 Agonism Beta-lactamase Assay, Phase 3 (AID 2283593);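 note: cells exposed to compound for 16 h before reading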
# Procedure, shortened: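 HCT116 cells, 4000/well, dosed 5 h after plating by pin transfer (217-fold dilution from DMSO stock) and incubated 16 h at 37C, 5% CO2. Viability read as ATP luminescence with CellTiter-Glo after 30 min at room temperature.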
# [4] = molecular target: Cellular tumor antigen p53 (Homo sapiens) (UniProt P04637); experiment: TOX21_p53_BLA_p3_ratio: Tox21 HCT-116 p53 Agonism Beta-lactamase Assay, Ratio, Phase 3 (AID 2283596)
# Procedure, shortened: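 Cells were seeded at 4000/well, rested 5 h at 37C, then dosed with DMSO compound solutions (217-fold dilution) for 16 h. CCF4-AM substrate was loaded for 2 h at room temperature, and the 460/530 nm emission ratio was fitted for gain of signal versus DMSO.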
# [5] = TOX21_p53_BLA_p4_viability: Viability Assessment in the Tox21 HCT-116 p53 Agonism Beta-lactamase Assay, Phase 4 (AID 2283597);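 note: hits lower the luminescence signal meaning cytotoxicity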
# Procedure, shortened: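 Cytotoxicity was inferred from loss of CellTiter-Glo luminescence. HCT116 cells had been dosed with compounds after 5 h plating, incubated 16 h at 37C and 5% CO2, and exposed to the CCF4-AM substrate for 2 h.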
# [6] = molecular target: Cellular tumor antigen p53 (Homo sapiens) (UniProt P04637); experiment: TOX21_p53_BLA_p5_ratio: Tox21 HCT-116 p53 Agonism Beta-lactamase Assay, Ratio, Phase 5 (AID 2283599)
# Procedure, shortened: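 HCT-116 p53-bla cells (4000/well) plated 5 h, dosed with compound (217-fold DMSO dilution) for 16 h at 37 C; CCF4-AM substrate 2 h at room temperature. Activity is the 460/530 nm emission ratio (405 nm excitation), fitted in gain-of-signal direction versus DMSO.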
# [7] = TOX21_p53_BLA_p5_viability: Viability Assessment in the Tox21 HCT-116 p53 Agonism Beta-lactamase Assay, Phase 5 (AID 2283600)
# Procedure, shortened: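 Luciferase-coupled ATP quantitation of cells treated for 16 h (37C, 5% CO2) with test chemicals delivered in DMSO via a 217-fold dilution; 4000 cells/well; reagent incubated 30 min at room temperature before luminescence reading.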
# [8] = molecular target: Cellular tumor antigen p53 (Homo sapiens) (UniProt P04637); experiment: TOX21_p53_BLA_p4_ratio: Tox21 HCT-116 p53 Agonism Beta-lactamase Assay, Ratio, Phase 4 (AID 2283601)
# Procedure, shortened: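 HCT-116 p53 beta-lactamase reporter cells (4000/well) preincubated 5 h, then compound (217-fold dilution of DMSO stock) for 16 h at 37C. CCF4-AM substrate added 2 h at room temperature; 460/530 nm emission ratio fitted upward versus DMSO.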
# Chain of Cellular tumor antigen p53 (Homo sapiens) (P04637 whole entry, looked up): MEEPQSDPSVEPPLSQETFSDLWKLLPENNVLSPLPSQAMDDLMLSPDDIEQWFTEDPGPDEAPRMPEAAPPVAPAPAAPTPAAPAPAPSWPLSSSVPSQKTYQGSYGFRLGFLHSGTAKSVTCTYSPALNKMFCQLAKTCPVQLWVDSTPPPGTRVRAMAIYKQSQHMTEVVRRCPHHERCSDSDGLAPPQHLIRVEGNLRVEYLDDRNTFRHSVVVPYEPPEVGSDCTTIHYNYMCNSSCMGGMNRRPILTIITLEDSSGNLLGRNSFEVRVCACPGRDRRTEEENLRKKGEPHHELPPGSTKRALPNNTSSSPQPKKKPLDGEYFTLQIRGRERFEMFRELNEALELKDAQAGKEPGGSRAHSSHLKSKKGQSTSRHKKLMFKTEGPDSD
Compound,outcome [1],outcome [2],outcome [3],outcome [4],outcome [5],outcome [6],outcome [7],outcome [8],AC50 [5],AC50 [1],AC50 [2],AC50 [3],AC50 [4],AC50 [6],AC50 [7],AC50 [8]
O=C(Oc1cccc2cccnc12)c1ccccc1,inactive,inactive,inactive,inactive,inactive,inactive,inactive,inactive,,,,,,,,
O=C(O)Cc1sc(-c2ccccc2)nc1-c1ccc(Cl)cc1,inactive,inactive,inactive,inactive,inactive,inactive,inactive,inactive,,,,,,,,
O=[N+]([O-])c1ccc(O)c2ncccc12,inactive,inactive,inactive,inactive,,inactive,inactive,inactive,23 µM (active),,,,,,,
C/C=C1\NC(=O)[C@H]2CSSCC/C=C/[C@H](CC(=O)N[C@H](C(C)C)C(=O)N2)OC(=O)C(C(C)C)NC1=O (stereo partly drawn),,,,,,,,,0.735 µM (active),1.46 µM (active),0.00463 µM (active),1.87 µM (active),4.57 µM (active),11.4 µM (active),2.56 µM (active),7.21 µM (active)
Cc1onc(-c2c(F)cccc2Cl)c1C(=O)N[C@@H]1C(=O)N2[C@@H]1SC(C)(C)[C@@H]2C(=O)O,inactive,inactive,inactive,inactive,inactive,inactive,inactive,inactive,,,,,,,,
O=c1c(-c2ccccc2)c1-c1ccccc1,inactive,,inactive,,inactive,inactive,inactive,inactive,,,23.8 µM (active),,22.2 µM (active),,,
CCCCCCCCCCCCCCCCCC(=O)OC[C@@H](O)[C@H]1OC[C@H](O)[C@H]1O,inactive,inactive,inactive,inactive,inactive,inactive,inactive,inactive,,,,,,,,
CC(=O)Oc1ccc(C2(c3ccc(OC(C)=O)cc3)Oc3ccccc3NC2=O)cc1,inactive,,inactive,inactive,inactive,,inactive,inactive,,,2.17 µM (active),,,6.63 µM (active),,
CCCCC(CC)CN=C(N)NC(N)=NCCCCCCN=C(N)NC(N)=NCC(CC)CCCC (stereo not drawn),,,,,,,,,29.4 µM (active),32 µM (active),24.1 µM (active),36.8 µM (active),33.9 µM (active),37.3 µM (active),31.6 µM (active),27.9 µM (active)
CCOc1ccc(Cc2nccc3cc(OCC)c(OCC)cc23)cc1OCC,inactive,inactive,inactive,inactive,inactive,inactive,inactive,inactive,,,,,,,,
Oc1c(Br)cc(Br)c2cccnc12,inactive,,inactive,inactive,,inactive,inactive,inactive,7.62 µM (active),,5.02 µM (active),,,,,
CS(=O)(=O)Nc1ccc([N+](=O)[O-])cc1Oc1ccccc1,inactive,inactive,inactive,inactive,inactive,inactive,inactive,inactive,,,,,,,,
COc1cc(-c2ccc(-[n+]3nc(-c4ccccc4)nn3-c3ccc([N+](=O)[O-])cc3)c(OC)c2)ccc1-[n+]1nc(-c2ccccc2)nn1-c1ccc([N+](=O)[O-])cc1,,,,,,,,,11.4 µM (active),13 µM (active),19.1 µM (active),21.3 µM (active),36.5 µM (active),21.7 µM (active),17.6 µM (active),18 µM (active)
O=C(/C=C/c1ccc([N+](=O)[O-])cc1)c1ccccc1,inactive,inactive,inactive,inactive,inactive,inactive,inactive,inactive,,,,,,,,
CC(C)(C)C(=O)O,inactive,inactive,inactive,inactive,inactive,inactive,inactive,inactive,,,,,,,,
O=C(N/N=C/c1ccccc1O)c1ccncc1,inactive,inactive,inactive,inactive,,inactive,inactive,inactive,8.16 µM (active),,,,,,,
Cn1c(O)c(N=NC(N)=S)c2ccccc21,inactive,inactive,inactive,inactive,inactive,inactive,inactive,inactive,,,,,,,,
CCc1cccc(CC)c1NC(=O)CN(CC(=O)O)CC(=O)O,inactive,inactive,inactive,inactive,inactive,inactive,inactive,inactive,,,,,,,,
OCCN1CCN(CCCN2c3ccccc3Sc3ccc(C(F)(F)F)cc32)CC1,inactive,inactive,inactive,inactive,,inactive,inactive,,33.5 µM (active),,,,,,,40.9 µM (active)
CO[C@@]12[C@H](COC(N)=O)C3=C(C(=O)C(C)=C(N)C3=O)N1C[C@@H]1N[C@@H]12,,,,,inactive,,,,,33.2 µM (active),7.59 µM (active),29.5 µM (active),3.24 µM (active),6.3 µM (active),34.4 µM (active),20.8 µM (active)
CC(C)(C)C(=O)C(Oc1ccc(Cl)cc1)n1ccnc1 (stereo not drawn),inactive,inactive,inactive,inactive,inactive,inactive,inactive,inactive,,,,,,,,

# From PubChem BioAssay (EPA / NIEHS)
